From publication PMC5540273 (PLoS ONE, 2017)

How the values were obtained:
Conditions in all cases: concentration: 1 μM, replicates: in singlicate; n = 1
PIK3CG = tested on: PIK3CG
PIK4CB = tested on: T1, PIK4CB
T1 construct: gene PI4KB

PIKFYVE = tested on: PIKFYVE
PIM1 = tested on: PIM1
PIM2 = tested on: PIM2
PIM3 = tested on: PIM3
PIP5K1A = tested on: PIP5K1A
PIP5K1C = tested on: PIP5K1C
PIP5K2B = tested on: PIP5K2B
PIP5K2C = tested on: T2, PIP5K2C
T2 construct: gene PIP4K2C

PKAC-alpha = tested on: T3, PKAC-alpha
T3 construct: gene PRKACA

PKAC-beta = tested on: T4, PKAC-beta
T4 construct: gene PRKACB

PKMYT1 = tested on: PKMYT1
PKN1 = tested on: PKN1
PKN2 = tested on: PKN2
PLK1 = tested on: PLK1
PLK2 = tested on: PLK2
PLK3 = tested on: PLK3
PLK4 = tested on: PLK4
PRKCD = tested on: PRKCD
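Also: KINOMEscan kinase panel screen.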

| SMILES | %Inh (PIK3CG) [%] | %Inh (PIK4CB) [%] | %Inh (PIKFYVE) [%] | %Inh (PIM1) [%] | %Inh (PIM2) [%] | %Inh (PIM3) [%] | %Inh (PIP5K1A) [%] | %Inh (PIP5K1C) [%] | %Inh (PIP5K2B) [%] | %Inh (PIP5K2C) [%] | %Inh (PKAC-alpha) [%] | %Inh (PKAC-beta) [%] | %Inh (PKMYT1) [%] | %Inh (PKN1) [%] | %Inh (PKN2) [%] | %Inh (PLK1) [%] | %Inh (PLK2) [%] | %Inh (PLK3) [%] | %Inh (PLK4) [%] | %Inh (PRKCD) [%] |
| --- | --- | --- | --- | --- | --- | --- | --- | --- | --- | --- | --- | --- | --- | --- | --- | --- | --- | --- | --- | --- |
| CC(C)(C)c1ccc(C(=O)Nc2cn3cc(-c4ccccc4)ccc3n2)cc1 | 0 | 0 | 27 | 30 | 0 | 19 | 0 | 32 | 6 | 54 | 0 | 7 | 0 | 0 | 16 | 0 | 0 | 13 | 40 | 0 |
| COc1ccc(-c2cc3c(C)nc(N)nc3n([C@H]3CC[C@H](OCCO)CC3)c2=O)cn1 | – | 96.1 | 11 | 0 | 44 | 0 | 0 | 1 | 2 | 9 | 3 | 0 | 0 | 5 | 0 | 0 | 0 | 0 | 1 | 2 |
| CCCNC(=O)Nc1ccc(Oc2ncnc3ccn(C)c23)cc1 | 12 | 0 | 0 | 0 | 5 | 0 | 0 | 17 | 47 | 27 | 0 | 0 | 0 | 0 | 0 | 0 | 28 | 15 | 18 | 33 |
| Nc1n[nH]c2nnc(-c3ccccc3)c(-c3ccccc3)c12 [GW554060] | 0 | 0 | 12 | 0 | 0 | 0 | 11 | 47 | 14 | 14 | 0 | 16 | 0 | 20 | 3 | 8 | 0 | 0 | 0 | 3 |
| COc1cc2ncn(-c3cc(OCc4ccncc4Br)c(C(N)=O)s3)c2cc1OC [GW854278] | 55 | 23 | 17 | 0 | 0 | 2 | 0 | 86 | 41 | 81 | 0 | 0 | 0 | 10 | 0 | 99.9 | 99.7 | 99.2 | 4 | 7 |
| COc1cc2ncn(-c3cc(OCc4ccc(S(C)(=O)=O)cc4)c(C(N)=O)s3)c2cc1OC [GW869979] | 26 | 18 | 14 | 0 | 0 | 0 | 0 | 39 | 16 | 0 | 0 | 0 | 0 | 8 | 0 | 98.3 | 98.9 | 92.3 | 3 | 0 |
| Cc1cc(Nc2nc(-c3cccc(C)n3)nc3ccccc23)ccn1 [GW872411] | 0 | 0 | 53 | 0 | 0 | 0 | 2 | 0 | 0 | 0 | 0 | 0 | 24 | 0 | 0 | 0 | 0 | 1 | 0 | 8 |
| COc1cc2ncn(-c3cc(OCCCc4ccccc4)c(C(N)=O)s3)c2cc1OC [GSK205189] | 0 | 0 | 0 | 0 | 0 | 0 | 0 | 69 | 0 | 9 | 0 | 5 | 0 | 0 | 16 | – | 98.2 | 92.3 | 0 | 0 |
| O=C(Nc1n[nH]c2nc(-c3ccccc3)c(Cl)cc12)C1CC1 [SB-734909] | 45 | 2 | 0 | 0 | 3 | 1 | 8 | 38 | 13 | 14 | 0 | 0 | 16 | 45 | 0 | 24 | 0 | 13 | 29 | 2 |
| Cc1nnc(-c2ccc3ncn(-c4ccc(S(C)=O)cc4)c3c2)o1 (stereo not drawn) | 0 | 0 | 19 | 4 | 1 | 11 | 0 | 18 | 5 | 55 | 12 | 0 | 0 | 0 | 0 | 0 | 0 | 9 | 14 | 0 |
| Cc1ccccc1COc1cc(-n2cnc3cc(Cl)ccc32)sc1C(N)=O [GW813349] | 24 | 0 | 0 | 2 | 18 | 0 | 24 | 37 | 0 | 24 | 0 | 21 | 0 | 7 | 0 | 97 | 92.4 | 92.8 | 2 | 12 |
| COc1cc(Nc2nccc(N3CCC(NC(=O)C4COc5ccccc5O4)C3)n2)cc(OC)c1OC (stereo not drawn) [GSK1379761] | 0 | 0 | 21 | 0 | 0 | 0 | 51 | 0 | 6 | 89 | 4 | 0 | 5 | 0 | 7 | 13 | 0 | 0 | 9 | 18 |
| COc1ccc(-c2coc3ccc(-c4nnc(SCc5cccc(C#N)c5)o4)cc23)cc1 | 0 | 29 | 0 | 12 | 20 | 17 | 0 | 0 | 4 | 9 | 11 | 0 | 0 | 32 | 0 | 0 | 11 | 12 | 18 | 12 |
| O=C(Nc1n[nH]c2nc(-c3ccccc3)c(Br)cc12)C1CC1 [SB-708998] | 0 | 0 | 0 | 4 | 0 | 0 | 0 | 14 | 33 | 0 | 0 | 2 | 8 | 21 | 0 | 10 | 0 | 0 | 2 | 0 |
| COc1cccc(C2=C(N(C)c3ccccc3)C(=O)NC2=O)c1 [SB-334865] | 0 | 0 | 2 | 0 | 0 | 0 | 0 | 70 | 6 | 30 | 0 | 0 | 1 | 0 | 0 | 0 | 0 | 0 | 17 | 0 |
| COc1cc(Nc2ccnc3ccc(C(F)(F)F)cc23)cc(OC)c1OC [GW577382] | 0 | 0 | 0 | 2 | 0 | 0 | 0 | 54 | 10 | 50 | 14 | 4 | 6 | 0 | 0 | 12 | 0 | 0 | 50 | 15 |
